Where “and” joins values, the source holds several entries; their conditions need not be identical. Equal values may be shown once. The campaign covered roughly 5,500 compounds. About 2,000 (36%) were called active. Not shown: some 18% with an inconclusive outcome. No stated cut-off is given here; in the data, active means normalized growth mostly below about 0.91 (no sharp cut-off); inconclusive means no clear call, values can overlap the other calls; inactive means mostly above about 0.92. The list shows a part of the results.
Experiment: chemical genetic growth profiling, strain panel (AID 1159580);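 further: tested at 20 µM; growth read once vehicle control cultures reached saturation at 30 °C; 1 = growth at the plate median or of vehicle wells; lower values mean less growth of the strain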
Details: S. cerevisiae deletion strains, growth OD

Measured: normalized growth

COc1cc2c(cc1OC)C(=O)OC2
inactive: locus YAL013W, strain DEP1, active compounds read low 1 | locus YAL021C, strain ccr4, active compounds read low 0.998 | locus YAL026C, strain drs2, active compounds read low 1.01 | locus YAL030W, strain snc1, active compounds read low 0.981 | locus YBL061C, strain skt5, active compounds read low 0.988 | locus YBR009C, strain hhf1, active compounds read low 0.992 | locus YBR021W, strain FUR4, active compounds read low 0.999 | locus YBR023C, strain chs3, active compounds read low 0.993 | locus YBR171W, strain sec66, active compounds read low 0.998 | locus YBR229C, strain ROT2, active compounds read low 1.01 | locus YBR231C, strain swc5, active compounds read low 0.98 | locus YBR279W, strain paf1, active compounds read low 0.997 | locus YCL011C, strain gbp2, active compounds read low 0.99 | locus YCL016C, strain dcc1, active compounds read low 0.987 | locus YCL029C, strain bik1, active compounds read low 1.01 | locus YCL061C, strain MRC1, active compounds read low 0.999 | locus YCL069W, strain vba3, active compounds read low 1 | locus YCR088W, strain abp1, active compounds read low 0.994 | locus YDL005C, strain med2, active compounds read low 0.988 | locus YDL035C, strain GPR1, active compounds read low 1.02 | locus YDL040C, strain nat1, active compounds read low 0.985 | locus YDL074C, strain BRE1, active compounds read low 0.985 | locus YDL101C, strain DUN1, active compounds read low 1.01 | locus YDL134C, strain PPH21, active compounds read low 0.999 | locus YDL185W, strain tfp1, active compounds read low 1.01 | locus YDL192W, strain arf1, active compounds read low 1 | locus YDR001C, strain nth1, active compounds read low 1.01 | locus YDR069C, strain doa4, active compounds read low 0.994 | locus YDR101C, strain arx1, active compounds read low 0.994 | locus YDR137W, strain rgp1, active compounds read low 0.967 | locus YDR150W, strain NUM1, active compounds read low 1 | locus YDR159W, strain sac3, active compounds read low 1.01 | locus YDR162C, strain NBP2, active compounds read low 0.985 | locus YDR195W, strain ref2 1 | locus YDR297W, strain sur2, active compounds read low 0.998 | locus YDR318W, strain mcm21, active compounds read low 1.02 | locus YDR334W, strain swr1, active compounds read low 0.976 | locus YDR335W, strain msn5, active compounds read low 1 | locus YDR388W, active compounds read low 1.01 | locus YDR392W, strain spt3, active compounds read low 0.997 | locus YDR502C, strain sam2, active compounds read low 0.983 | locus YEL003W, strain gim4, active compounds read low 0.999 | locus YEL037C, strain rad23, active compounds read low 0.994 | locus YEL061C, strain CIN8 (second series), active compounds read low 1.01 | locus YEL061C, strain CIN8, active compounds read low 1 | locus YER015W, strain faa2, active compounds read low 0.988 | locus YER016W, strain bim1, active compounds read low 0.999 | locus YER110C, active compounds read low 1.01 | locus YER111C, strain swi4, active compounds read low 0.996 | locus YER155C, strain BEM2 (second series), active compounds read low 0.992 | locus YER155C, strain BEM2, active compounds read low 1.01 | locus YER167W, strain BCK2, active compounds read low 1.03 | locus YFR010W, strain ubp6, active compounds read low 0.989 | locus YGL078C, strain dbp3, active compounds read low 0.984 | locus YGL086W, strain mad1, active compounds read low 1.03 | locus YGL167C, strain pmr1, active compounds read low 0.984 | locus YGL173C, strain kem1, active compounds read low 0.983 | locus YGL227W, strain vid30, active compounds read low 0.998 | locus YGL240W, strain doc1, active compounds read low 1.03 | locus YGL248W, strain PDE1, active compounds read low 1.01 | locus YGL253W, strain hxk2, active compounds read low 0.993 | locus YGR078C, strain PAC10, active compounds read low 0.987 | locus YGR135W, strain pre9, active compounds read low 0.961 | locus YGR229C, strain SMI1, active compounds read low 0.999 | locus YGR252W, strain gcn5, active compounds read low 1.06 | locus YHR013C, strain ard1, active compounds read low 0.988 | locus YHR027C, strain rpn1, active compounds read low 1 | locus YHR030C, strain SLT2, active compounds read low 1.01 and 0.973 | locus YHR079C, strain IRE1 (second series), active compounds read low 1.01 | locus YHR079C, strain IRE1, active compounds read low 0.984 | locus YHR094C, strain hxt1, active compounds read low 0.999 | locus YHR129C, strain ARP1, active compounds read low 1.01 | locus YHR142W, strain chs7, active compounds read low 0.972 | locus YHR200W, strain rpn10, active compounds read low 1 | locus YIL066C, strain RNR3, active compounds read low 1.02 | locus YIL073C, strain SPO22, active compounds read low 1.06 | locus YIL125W, strain kgd1, active compounds read low 0.99 | locus YIR030C, strain dcg1, active compounds read low 0.999 | locus YJL092W, strain hpr5, active compounds read low 0.999 | locus YJL095W, strain BCK1 (second series), active compounds read low 0.991 | locus YJL095W, strain BCK1, active compounds read low 0.996 and 0.98 | locus YJL115W, strain asf1, active compounds read low 1 | locus YJL129C, strain trk1, active compounds read low 1.03 | locus YJL134W, strain LCB3, active compounds read low 1 | locus YJL154C, strain vps35, active compounds read low 0.988 | locus YJL164C, strain tpk1, active compounds read low 0.996 | locus YJL166W, strain qcr8, active compounds read low 0.981 | locus YJL168C, strain set2, active compounds read low 1.01 | locus YJL187C, strain SWE1 (second series), active compounds read low 1 | locus YJR043C, strain POL32, active compounds read low 1.03 | locus YJR066W, strain TOR1, active compounds read low 0.977

Reference: PubChem BioAssay AID1159580 (chemical genetic matrix, 2015)
